# Results from PubChem BioAssay AID686978 (National Center for Advancing Translational Sciences (NCATS), 2013).
# The campaign covered roughly 420,000 compounds. About 64,000 (15%) were called active. About 27% were inconclusive and are not listed. Calls follow the shape of the dose curve; as a rule, active = well fitted inhibition curve with a large enough effect; inconclusive = small, poorly fitted or top-dose-only effect; inactive = flat fitted curve, though single readings scatter. Not all results are given here. Entries that show only a call come without a potency.
# Assay: qHTS for Inhibitors of human tyrosyl-DNA phosphodiesterase 1 (TDP1): qHTS in cells in absence of CPT; also: nearly all actives have a fitted effect of over 55% in size
# Details: DT40 Tdp1-/- hTDP1 cells, no CPT, ATP luminescence, 48 h; activity change, negative = growth inhibition: at 46.2 µM (top of the series)
# Procedure, shortened: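 No-CPT arm: Tdp1-/-;hTDP1 DT40 cells (400/well) plus compounds, incubated ≥48 hr at 37 °C. Readout CellTiter-Glo luminescence.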
# Potency is read from the fitted curve at half-maximal effect.
row,SMILES,Potency
1,CCS(=O)(=O)Nc1ccc(C2=NN(S(=O)(=O)c3ccc(F)cc3)C(c3ccco3)C2)cc1 (stereo unspecified),inactive
2,CC1(C)C2CC=C(/C=N/NC(=O)C3CC3)C1C2 (stereo unspecified),inactive
3,N#Cc1cccc(CN2CCC(=O)N([C@H](CO)c3ccccc3)CC2)c1,inactive
4,CCCCNC(=O)c1onc(CSc2cccc(OC)c2)c1C(=O)O,inactive
5,CC(C)c1nc2ccc(C(=O)O)cc2[nH]1,inactive
6,O=C(CN1C(=O)NC(Cc2c[nH]c3ccccc23)C1=O)Nc1ccccc1C(F)(F)F (stereo unspecified),inactive
7,CCN(CC(=O)NCc1ccco1)S(=O)(=O)c1ccc(F)cc1,inactive
8,CC(=O)NC1C(Oc2ccc(C)cc2)OC2COC(c3ccco3)OC2C1O (stereo unspecified),inactive
9,O=C(NN1CCOCC1)c1cccc(F)c1,inactive
10,Cn1c(SCC(=O)N2CCCc3ccccc32)nc2ccccc2c1=O,9.2 µM (active)
11,CCOC(=O)c1cccc(NC(=O)C(Cc2ccccc2)NS(=O)(=O)c2cccc3nsnc23)c1 (stereo unspecified),23.1 µM (active)
12,COc1ccccc1CNCc1ccc(C(=O)O)s1,inactive
13,Cc1ccc(NC(=O)c2ccc(Oc3ncccn3)cc2)cc1,inactive
14,Cn1c(CC(=O)Nc2ccc(F)cc2)nnc1SCC(=O)NC1CCCCC1,inactive
15,CCCCC(NC(=O)c1cccc(Br)c1)C(=O)O (stereo unspecified),inactive
16,O=C(N/N=C/c1cccc(OC(=O)c2ccc([N+](=O)[O-])cc2)c1)c1cccnc1,inactive
17,COC(=O)c1cn(-c2ccccc2)nc1-c1cccnc1,inactive
18,COc1ccc(CN2C(=O)C(CC(=O)NCc3cccc4ccccc34)CC(C(=O)N3CCOCC3)=C2C)cc1 (stereo unspecified),inactive
19,COC(=O)c1ccc(C2C(Oc3ccccc3C)C(=O)N2CCc2ccc(OC)c(OC)c2)cc1 (stereo unspecified),14.6 µM (active)
20,COc1ccc(NC(=O)c2c(SC)nsc2SC)cc1,inactive
21,CCOn1c(=O)c(=O)n(O)c2ccccc21,inactive
22,Cc1nn(Cc2ccccc2)c(C)c1CNC(=O)c1ccc(F)c(S(=O)(=O)N2CCOCC2)c1,inactive
23,CC(=O)N1CCOc2ccc(S(=O)(=O)N3CCC(C(=O)Nc4ccccc4F)CC3)cc21,inactive
24,COc1cccc(NC(=O)CN2C(=O)c3ccccc3Sc3ncccc32)c1,18.4 µM (active)

row,SMILES,Potency
1,COC(=O)Cn1nc(-c2ccccc2)c2cc(Cl)ccc21,inactive
2,CC1=C(C(=O)N(C)C)C(c2ccccc2OC(F)F)NC(=O)N1 (stereo unspecified),inactive
3,COc1ccc(NC(=O)c2ccccc2CC[N+](=O)[O-])cc1,inactive
4,Cc1cc(C)c(C#N)c(SCc2ccccc2C(=O)O)n1,inactive
5,CCCCCCNCCn1cnc2c(N)ncnc21,inactive
6,Nc1c(C(=O)O)cnn1-c1ccccc1,inactive
7,COc1cccc(CNC(=O)CSc2c3c(nc4cc(Cl)ccc24)CCCC3)c1,14.6 µM (active)
8,COC(=O)C(NS(=O)(=O)c1ccc(F)cc1)c1ccccc1 (stereo unspecified),inactive
9,COc1ccc(CN2CCC3(CCC(CNC(=O)c4ccco4)O3)CC2)cc1OC (stereo unspecified),inactive
10,Cc1ccc(C(=O)Cn2cccn2)cc1,inactive
11,C=CS(=O)c1sc(Cl)c(N2CCOCC2)c1[N+](=O)[O-] (stereo unspecified),1.03 µM (active)
12,Cc1cc(C)nc(NC(=O)/C=C/c2ccc(Cl)cc2)n1,inactive
13,Brc1cc(Br)c(Oc2cc(Br)c(Br)cc2Br)cc1Br,inactive
14,COCCN(CCOC)S(=O)(=O)c1ccc(C(=O)Nc2nc3c(s2)CCc2ccccc2-3)cc1,13 µM (active)
15,CC(C)OCCCNC(=O)c1cc(Sc2ccc(F)cc2)nc2ccccc12,inactive
16,COC(=O)CC1Oc2ccccc2-n2cc(-c3ccccc3)nc21 (stereo unspecified),20.6 µM (active)
17,O=C(CN1C(=O)S/C(=C\c2ccccc2F)C1=O)NCCCn1ccnc1,inactive
18,COCCN(CCOC)S(=O)(=O)NC[C@H]1O[C@@H](n2cnc3c(N)ncnc32)[C@H](O)[C@@H]1O,inactive
19,COc1ccccc1CNC(=O)c1ccc(SC)cc1OC,15.8 µM (active)
20,Cc1sc2ncnc(SCC(=O)Nc3ccc(CN4CCCC4)cc3)c2c1C,inactive
21,NC(=O)c1ccc(N2CCCC2)nc1,inactive
22,Cc1ccc(N2CC(C(=O)NCCS(=O)(=O)N3CCN(c4ccccc4)CC3)CC2=O)cc1 (stereo unspecified),inactive
23,CC(C)c1ccc(NC(=O)Cn2ncc3ccccc32)cc1,inactive
24,COc1cc(NC(=O)c2nn(-c3ccc(C)cc3)c(=O)c3c2c2ccccc2n3C)cc(OC)c1OC,inactive

row,SMILES,Potency
1,CSc1ncnc2c1ncn2CCCNCc1ccco1,inactive
2,COc1ccc(NC(=O)CCN2C(=O)/C(=C/c3ccc4c(c3)OCO4)SC2=S)cc1,inactive
3,CCCCOc1ccc(C(=O)NN2CCN(C)CC2)cc1,inactive
4,CC(C(=O)NC1CCCC1)N(c1ccc(Oc2ccccc2)cc1)S(C)(=O)=O (stereo unspecified),inactive
5,CCN(CC(=O)NCc1cccs1)S(=O)(=O)c1ccc(NC(C)=O)cc1,inactive
6,COc1ccccc1CNC(=O)C1CCN(S(=O)(=O)c2ccc3c(c2)OCCO3)CC1,inactive
7,Cc1ccc(CNS(=O)(=O)CCNC(=O)c2ccccc2)cc1,inactive
8,Cc1ccc(O)c(NC(=O)CCS(=O)(=O)c2nc(-c3ccc4c(c3)OCO4)cc(C(F)(F)F)n2)c1,11.6 µM (active)
9,CCCC(=O)Nc1ccc2oc(-c3ccc(O)c(Br)c3)nc2c1,inactive
10,O=C(NCCCN1CCOCC1)c1cnn2c(-c3ccccc3)cc(-c3ccccc3)nc12,20.6 µM (active)
11,CC1(C(=O)NS(=O)(=O)c2ccc(C#N)cc2)CCN1C(=O)c1ccc(C2CCCCC2)cc1 (stereo unspecified),inactive
12,COc1cccc(CNC(=O)Cn2c(=O)c3cccn3c3ccc(F)cc32)c1OC,inactive
13,CCCCn1c(N)c(N(CCOC)C(=O)c2sc3ccccc3c2Cl)c(=O)[nH]c1=O,inactive
14,O=C1CC(C(=O)O)NC(=S)N1 (stereo unspecified),inactive
15,CCN1CCN(CC(=O)c2cc(OC)c(OC)c(OC)c2)CC1,inactive
16,CC(C)Oc1ccc(CN2CCC2(C)C(=O)NCc2ccc(C(F)(F)F)cc2)cc1 (stereo unspecified),14.6 µM (active)
17,O=C(c1ccco1)N1CCN(C(=O)C2c3ccccc3Oc3ccccc32)CC1,inactive
18,CC1CCN(C(=O)Cn2nnnc2CN2CCOCC2)CC1,inactive
19,Cc1nn(Cc2ccccc2Cl)c(C)c1NC(=O)Cn1nc([N+](=O)[O-])c(Cl)c1C,inactive
20,O=C(CN1CCOCC1)Nc1cccc([N+](=O)[O-])c1,inactive
21,COc1ccc(C(CNC(=O)c2ccc(OCc3cscn3)cc2)N2CCCC2)cc1 (stereo unspecified),inactive
22,CCC(=O)N1CCCc2ccccc21,inactive
23,CCOC(=O)C1(Cc2cccc(OC)c2)CCCN(S(=O)(=O)c2cccnc2)C1 (stereo unspecified),inactive
